DT40 TDP1 CPT = growth inhibition of DT40 Tdp1-/-;hTDP1 cells with camptothecin (screen for TDP1 inhibitors). Potency, µM (titrated, usually from 46.2 µM), for inactives: at the top dose activity change, negative = growth inhibition, hits mostly inhibitors. AID 686979. chicken DT40 Tdp1-/-;hTDP1 cells + 20 nM CPT, ATP luminescence, 48 h. 420,000 tested, 12% active; further: potency means the concentration at half of the fitted maximal effect; nearly all actives have a fitted effect of over 55% in size
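Cell growth measured by CellTiter-Glo luminescence after a minimum 48 h, 37 C compound exposure with 20 nM CPT in Tdp1-knockout DT40 cells stably expressing hTDP1, seeded 400/well; qHTS titration format.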
RORg inh = inhibitors of mouse ROR gamma transcriptional activity; P51450; Drosophila S2 Gal4-RORgamma UAS-luciferase reporter, 20 h; Potency, µM (titrated, usually from 53.6 µM), inactives show at the highest dose activity change, negative = inhibition, actives largely listed as inhibitors; 310,000 tested, 5.4% active; further: potency means the concentration at half of the fitted maximal effect; nearly all actives have a fitted effect of over 60% in size
Target sequence (P51450 whole entry, looked up, the tested form may be a part): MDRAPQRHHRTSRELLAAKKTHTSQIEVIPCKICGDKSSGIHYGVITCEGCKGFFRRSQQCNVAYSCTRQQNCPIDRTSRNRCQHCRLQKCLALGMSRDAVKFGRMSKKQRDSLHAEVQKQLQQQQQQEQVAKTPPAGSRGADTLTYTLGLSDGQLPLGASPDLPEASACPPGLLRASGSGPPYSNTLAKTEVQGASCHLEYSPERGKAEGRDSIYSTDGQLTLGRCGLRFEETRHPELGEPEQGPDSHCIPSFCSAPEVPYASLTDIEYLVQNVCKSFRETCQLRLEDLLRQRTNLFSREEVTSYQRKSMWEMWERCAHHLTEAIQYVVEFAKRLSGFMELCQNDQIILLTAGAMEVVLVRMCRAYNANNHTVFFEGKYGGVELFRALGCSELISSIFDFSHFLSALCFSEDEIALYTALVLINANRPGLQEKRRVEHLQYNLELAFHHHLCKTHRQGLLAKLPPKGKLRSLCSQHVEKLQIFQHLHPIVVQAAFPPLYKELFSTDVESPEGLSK
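Stable Schneider cell line, Gal4 DNA-binding domain fused to ROR gamma, UAS-luciferase. Cmpd 1 hr RT → CuSO4 700 uM final → 20 hr RT → luciferase reagent 10 min → luminescence.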
Gal4-VP16 FLuc = Gal4-VP16 reporter inhibition counter-screen | Drosophila S2 Gal4-VP16 UAS-luciferase, luminescence, 20 h | Potency, µM (titrated, usually from 53.6 µM), for the others: top-dose activity, negative = inhibition, actives largely listed as inhibitors | 310,000 tested, 3.5% active;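 further: Gal4-VP16 expression switched on by copper sulfate through the metallothionein promoter; potency means the concentration at half of the fitted maximal effect; nearly all actives have a fitted effect of over 50% in size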
IL-1B inflam inh = inhibitors of inflammasome signaling (IL-1 beta secretion). THP-1 LPS/ATP IL-1B secretion, AlphaLISA, 16 h; stronger effect = lower value. activity change, % at 57.5 µM. 360,000 tested, 4.7% active; in the data active means activity change below about -50%; inconclusive means mostly about -30% to -49%
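Secreted IL-1B measured by AlphaLISA bead assay after 16 h compound exposure of THP-1 cells; compounds (final up to 57.5 uM) added 1 h before LPS (250 ng/mL) and ATP (1.25 mM) stimulation; lower signal means less secretion.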
LDHA block = LDHA (human) enzyme inhibition. 480,000 tested, 0.15% active. activity change, % (values are at about 110 or 230 µM). purified LDHA, NADH/diaphorase-resazurin fluorescence; stronger effect = lower value. P00338; in the data active means activity change below about -30%; inconclusive means mostly about -25% to -30%;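 further: plate controls were DMSO wells for no effect and wells without enzyme for full effect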
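Enzyme activity of human lactate dehydrogenase 5 (2 nM; 0.06 mM NADH, 0.2 mM pyruvate, 5 min, RT) is measured via a resazurin/diaphorase fluorescence readout of residual NADH.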
TDP1 cell noCPT = qHTS for Inhibitors of human tyrosyl-DNA phosphodiesterase 1 (TDP1): qHTS in cells in absence of CPT. DT40 Tdp1-/- hTDP1 cells, no CPT, ATP luminescence, 48 h. Potency, µM (doses to about 46.2 µM), inactives show at the top dose activity change, negative = growth inhibition, actives largely listed as inhibitors. 420,000 tested, 15% active; further: potency means the concentration at half of the fitted maximal effect; nearly all actives have a fitted effect of over 55% in size
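Chicken DT40 Tdp1-/- cells complemented with human TDP1, screened without camptothecin (DMSO vehicle only), 400 cells/well. Compounds pin-transferred, cells incubated at 37 °C for at least 48 hr. Growth read as ATP-dependent luminescence (CellTiter-Glo, 30 min at RT).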
Active calls of the source: *; ! = not active in a repeat; [ ] = remark or other dose. Only some compounds are listed: those with a hit (about 18% of all), similar ones and a draw of the others. Unless noted, the call rests on the fitted dose curve; in most records, active means well fitted curve in the direction sought with a large enough effect; inconclusive means small, poorly fitted or top-dose-only effect, or another doubt; inactive means no such curve, though single readings can be large; an effect the other way counts as inactive or inconclusive. Unless noted, on the % scale 0 is the no-effect control and ±100 the full control effect.

`CCc1ccc(CN(Cc2cccnc2)C(=O)/C=C/c2ccc(OC)cc2)cc1` gave DT40 TDP1 CPT -55%, RORg inh 24%, Gal4-VP16 FLuc 6%, IL-1B inflam inh 0, LDHA block -2 and TDP1 cell noCPT 15µM*.
`O=C(NCc1ccccc1)[C@@H]1CCCN1C(=O)[C@@H]1CCCN1C(=O)c1cccs1` gave DT40 TDP1 CPT -44%, IL-1B inflam inh -57*, LDHA block -2 and TDP1 cell noCPT -41%.
Cc1ccc2nc(C)c(C(=O)NN=C3CCCCCC3)n2c1 was read as DT40 TDP1 CPT inconclusive, RORg inh 13µM*, Gal4-VP16 FLuc -25%, IL-1B inflam inh 47, LDHA block -1 and TDP1 cell noCPT 6%.
Screening Cc1ccc2c(Cl)cc(Cl)c(OCC(=O)N3CCOC(C)C3)c2n1 (configuration not stated) returned LDHA block 9.
Screening CC1(C)CC[C@]2(C(=O)O)CC[C@]3(C)C(=CC[C@@H]4[C@@]5(C)CC[C@H](O)C(C)(C)[C@@H]5CC[C@]43C)[C@@H]2C1 returned DT40 TDP1 CPT inconclusive, RORg inh -20%, Gal4-VP16 FLuc -1%, IL-1B inflam inh 26, LDHA block -10 and TDP1 cell noCPT 23µM*.
Screening Cc1ccc(-n2cc(C(=O)c3ccc(N4CCN(C)CC4)cc3)nn2)cc1Cl returned DT40 TDP1 CPT 0%, RORg inh -2%, Gal4-VP16 FLuc 4%, IL-1B inflam inh 5, LDHA block -8 and TDP1 cell noCPT 20%.
`Cn1cc(CN2CCC(C(=O)Nc3cccc(-c4cccc(F)c4)c3)CC2)cn1` gave DT40 TDP1 CPT inconclusive, RORg inh -10%, Gal4-VP16 FLuc -5%, IL-1B inflam inh -29, LDHA block -2 and TDP1 cell noCPT inconclusive.
`O=C(N/N=C/C=C/c1ccc([N+](=O)[O-])cc1)c1cccs1` gave DT40 TDP1 CPT -19%, RORg inh 4µM*, Gal4-VP16 FLuc inconclusive, IL-1B inflam inh 12, LDHA block -9 and TDP1 cell noCPT -2%.
Screening O=C(NCc1cccs1)c1cc(-c2ccccc2)nn1CC1CC(c2cccc([N+](=O)[O-])c2)=NO1 (configuration not stated) returned DT40 TDP1 CPT 16µM*, IL-1B inflam inh -11, LDHA block -7 and TDP1 cell noCPT 15µM*.
Screening Cc1nn(-c2cc(C(F)(F)F)ccc2Cl)c2nc(C(F)(F)F)[nH]c(=O)c12 returned DT40 TDP1 CPT -27%, RORg inh 17%, Gal4-VP16 FLuc -3%, IL-1B inflam inh 14, LDHA block -3 and TDP1 cell noCPT -3%.
Screening COC(=O)Cn1c(=NC(=O)CSC(C)=O)sc2ccccc21 returned DT40 TDP1 CPT inconclusive, RORg inh 4%, Gal4-VP16 FLuc -7%, IL-1B inflam inh -13, LDHA block -12 and TDP1 cell noCPT inconclusive.
For CCOc1ccc(NC(=O)NC2CCN(c3ncccn3)CC2)cc1 the results were LDHA block 1.
For CC(C)CCNC(=S)NCc1ccco1 the results were LDHA block 6.
`COc1cccc(NC(=O)/C=C/c2ccc(S(=O)(=O)N3CCOCC3)cc2)c1` gave DT40 TDP1 CPT 18µM*, IL-1B inflam inh -8, LDHA block 1 and TDP1 cell noCPT inconclusive.
Screening CC/C(=N\NC(=O)c1cc(C)nc2ccccc12)c1ccc(C)s1 returned DT40 TDP1 CPT 7%, RORg inh -32%, Gal4-VP16 FLuc -2%, IL-1B inflam inh 33, LDHA block -3 and TDP1 cell noCPT inconclusive.
CCCSc1ccc([C@@H]2[C@H]3C(=O)N(CC)C(=O)[C@H]3[C@]3(C(=O)OC)CCCN23)cc1 was read as DT40 TDP1 CPT inconclusive, IL-1B inflam inh 5, LDHA block -3 and TDP1 cell noCPT inconclusive.
CCC(=O)Oc1cccc(C(=O)Nc2ccc(-c3nc4ccccc4o3)cc2)c1 was read as LDHA block 6.
Screening CS(=O)c1nc(-c2ccc(Br)cc2)cc(-c2ccccc2)c1C#N (configuration not stated) returned DT40 TDP1 CPT 1.8µM*, RORg inh 7.9µM*, Gal4-VP16 FLuc 14µM*, IL-1B inflam inh -70*, LDHA block -9 and TDP1 cell noCPT 2.6µM*.
`CC1CCN(CCCCOc2ccccc2[N+](=O)[O-])CC1` gave DT40 TDP1 CPT -37%, RORg inh -4%, Gal4-VP16 FLuc -14%, IL-1B inflam inh -62*, LDHA block -22 and TDP1 cell noCPT -13%.
For COc1ccc(CN(C)Cc2cc(=O)oc3cc(C)c(C(C)C)cc23)cc1OC the results were DT40 TDP1 CPT inconclusive, RORg inh 7%, Gal4-VP16 FLuc 5%, IL-1B inflam inh -58*, LDHA block 1 and TDP1 cell noCPT inconclusive.
For COc1cccc(C(=O)Nc2ccc3oc(-c4cccc(Cl)c4)nc3c2)c1 the results were LDHA block 0.
O=C(Nc1cc(N2CCOCC2)ncn1)c1ccc(F)cc1 was read as DT40 TDP1 CPT -13%, RORg inh -3%, Gal4-VP16 FLuc -17%, IL-1B inflam inh -20, LDHA block -6 and TDP1 cell noCPT 5.8µM*.
`O=S(=O)(c1cc(C(F)(F)F)ccc1Cl)N1CCCCCC1` gave DT40 TDP1 CPT -9%, RORg inh -6%, Gal4-VP16 FLuc -3%, IL-1B inflam inh -4, LDHA block 0 and TDP1 cell noCPT -17%.
CCc1ccc(OC(=O)c2cc(OC)c(OC)c(OC)c2)c(Br)c1 was read as LDHA block -1.
COc1ccc(NC(=O)CSc2nc3ccccc3c(=O)n2CCCN2CCC(C)CC2)c(OC)c1 was read as DT40 TDP1 CPT -8%, RORg inh -1%, Gal4-VP16 FLuc -9%[10 µM], IL-1B inflam inh -62*, LDHA block -8 and TDP1 cell noCPT inconclusive.
`CCCNC(=O)C1(C)CCN(Cc2cc(-c3ccccc3)on2)C1` (configuration not stated) gave DT40 TDP1 CPT inconclusive, IL-1B inflam inh -2, LDHA block 2 and TDP1 cell noCPT 15µM*.
For CC(C)c1ccc(C(=O)NCc2cccc(CNC(=O)c3ccc(C(C)C)cc3)c2)cc1 the results were LDHA block 2.
For CCOC(=O)/C(C)=C1\NC(C)(C)Cc2ccccc21 the results were DT40 TDP1 CPT -23%, RORg inh -14%, Gal4-VP16 FLuc -5%, IL-1B inflam inh 5, LDHA block -105* and TDP1 cell noCPT inconclusive.
`COCCCNC(=S)N1CCN(c2nc(C)nc3sc4c(c23)CCCC4)CC1` gave DT40 TDP1 CPT 16µM*, RORg inh inconclusive, Gal4-VP16 FLuc -9%, IL-1B inflam inh -13, LDHA block -6 and TDP1 cell noCPT inconclusive.
Screening CCc1ccc(NC(=O)C2CCN(S(=O)(=O)c3ccc4c(c3)NC(=O)C(C)S4)CC2)cc1 (configuration not stated) returned DT40 TDP1 CPT 18µM*, RORg inh -31%, Gal4-VP16 FLuc inconclusive, IL-1B inflam inh -10, LDHA block -4 and TDP1 cell noCPT inconclusive.

Screening data as filed in PubChem BioAssay.
